In PubChem BioAssay:

Assay: small-molecule microarray binders of probe aEGFR, primary screen, biochemical, biotinylated probe, 635/667 nm fluorescence (AID 1097);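 further: probe is a biotinylated anti-EGFR antibody binding compounds printed on slides; score combines fluorescence near 667 nm and signal to noise of each spot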
Conditions: higher = more signal

SMILES | composite z-score
O=C1c2ccccc2[C@](Cc2ccccc2I)(C(=O)NCC(F)(F)F)[C@H](c2ccc(CO)cc2)N1Cc1ccccc1C(F)(F)F | 0.0443
C=CCC(OC(C)=O)[C@@H]1[C@@H](N(Cc2cccc3ccccc23)C(=O)Cc2ccc(F)cc2)c2cc(OCCCO)ccc2N1C(=O)Cc1ccc2ccccc2c1 (some centres not stated) | -0.121
C=CCN1C(=O)[C@@]2(Cc3ccccc3)N=C(c3ccc(OCCCO)cc3)O[C@H]2c2ccccc21 | 0.031
Cc1ccc(N2C(=O)c3ccccc3[C@@H](C(=O)NCc3ccccc3)[C@@H]2c2ccc(CO)cc2)nc1 | -0.166
CO[C@H]1COC(=O)[C@H](C)COC(=O)[C@H](Cc2ccccc2)NC(=O)CC=C[C@H]1C | -0.139
CN(C)CCCC[C@@H]1NC(=O)[C@@H]2C[C@H](C(=O)NCCCCCNC(=O)CS)[C@H](c3ccc(O)cc3)N2C1=O | 0.268
O=C1O[C@H](c2ccccc2)[C@H](c2ccccc2)N2[C@H]1[C@@H](C(=O)NC[C@H](O)c1ccccc1)[C@]1(C(=O)Nc3ccc(C#CC4=CCCCC4)cc31)[C@H]2c1ccc(OCCO)cc1 | -0.0494
